# Source: the supplement of paper PMC4466140
# Target: AgAbp1
# Test: SPOT peptide array binding signal intensity (averaged, normalized) (arbitrary units (background-subtracted, floor 0; scale differs between SH3 domains)); higher = stronger binding of the SH3 domain to the peptide
# Protocol: (§1)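 GST-tagged SH3 domains from S. cerevisiae (Sc), A. gossypii (Ag), C. albicans (Ca) and S. pombe (Sp) were incubated at 10 ug/ml overnight at 4 C on cellulose SPOT membranes carrying 292 synthetic 15-mer peptides mined from the S. cerevisiae proteome (cysteines replaced by serines). Binding was detected with anti-GST antibody, HRP secondary and chemiluminescence, quantified with Genespotter, and reported as normalized spot intensities averaged over biological replicates.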
row,Binder,SPOT peptide array binding signal intensity
1,RSKRLFPVRPMATAH,39.5

# Target: AgBbc1
# Test: as above
# Protocol: as §1
row,Binder,SPOT peptide array binding signal intensity
1,RSKRLFPVRPMATAH,36.2

# Target: AgBem1-D1
# Test: as above
# Protocol: as §1
row,Binder,SPOT peptide array binding signal intensity
1,RSKRLFPVRPMATAH,89

# Target: AgBzz1-D1
# Test: as above
# Protocol: as §1
row,Binder,SPOT peptide array binding signal intensity
1,RSKRLFPVRPMATAH,13

# Target: AgBzz1-D2
# Test: as above
# Protocol: as §1
row,Binder,SPOT peptide array binding signal intensity
1,RSKRLFPVRPMATAH,11.5

# Target: AgCyk3
# Test: as above
# Protocol: as §1
row,Binder,SPOT peptide array binding signal intensity
1,RSKRLFPVRPMATAH,3

# Target: AgFus1
# Test: as above
# Protocol: as §1
row,Binder,SPOT peptide array binding signal intensity
1,RSKRLFPVRPMATAH,190

# Target: AgHof1
# Test: as above
# Protocol: as §1
row,Binder,SPOT peptide array binding signal intensity
1,RSKRLFPVRPMATAH,3.5

# Target: AgHse1
# Test: as above
# Protocol: as §1
row,Binder,SPOT peptide array binding signal intensity
1,RSKRLFPVRPMATAH,632

# Target: AgLsb1
# Test: as above
# Protocol: as §1
row,Binder,SPOT peptide array binding signal intensity
1,RSKRLFPVRPMATAH,3

# Target: AgLsb4
# Test: as above
# Protocol: as §1
row,Binder,SPOT peptide array binding signal intensity
1,RSKRLFPVRPMATAH,51

# Target: AgMyo5
# Test: as above
# Protocol: as §1
row,Binder,SPOT peptide array binding signal intensity
1,RSKRLFPVRPMATAH,0.5

# Target: AgNbp2
# Test: as above
# Protocol: as §1
row,Binder,SPOT peptide array binding signal intensity
1,RSKRLFPVRPMATAH,218

# Target: AgRvs167
# Test: as above
# Protocol: as §1
row,Binder,SPOT peptide array binding signal intensity
1,RSKRLFPVRPMATAH,4.33

# Target: AgSho1
# Test: as above
# Protocol: as §1
row,Binder,SPOT peptide array binding signal intensity
1,RSKRLFPVRPMATAH,79

# Target: AgSla1-D1-D2
# Test: as above
# Protocol: as §1
row,Binder,SPOT peptide array binding signal intensity
1,RSKRLFPVRPMATAH,469

# Target: AgSla1-D3
# Test: as above
# Protocol: as §1
row,Binder,SPOT peptide array binding signal intensity
1,RSKRLFPVRPMATAH,10.2

# Target: CaAbp1-D1
# Test: as above
# Protocol: as §1
row,Binder,SPOT peptide array binding signal intensity
1,RSKRLFPVRPMATAH,451

# Target: CaAbp1-D2
# Test: as above
# Protocol: as §1
row,Binder,SPOT peptide array binding signal intensity
1,RSKRLFPVRPMATAH,414

# Target: CaBbc1
# Test: as above
# Protocol: as §1
row,Binder,SPOT peptide array binding signal intensity
1,RSKRLFPVRPMATAH,128

# Target: CaBem1-D1
# Test: as above
# Protocol: as §1
row,Binder,SPOT peptide array binding signal intensity
1,RSKRLFPVRPMATAH,7

# Target: CaBzz1-D1
# Test: as above
# Protocol: as §1
row,Binder,SPOT peptide array binding signal intensity
1,RSKRLFPVRPMATAH,53

# Target: CaBzz1-D2
# Test: as above
# Protocol: as §1
row,Binder,SPOT peptide array binding signal intensity
1,RSKRLFPVRPMATAH,51.5

# Target: CaCyk3
# Test: as above
# Protocol: as §1
row,Binder,SPOT peptide array binding signal intensity
1,RSKRLFPVRPMATAH,64.5

# Target: CaFus1
# Test: as above
# Protocol: as §1
row,Binder,SPOT peptide array binding signal intensity
1,RSKRLFPVRPMATAH,402

# Target: CaHof1
# Test: as above
# Protocol: as §1
row,Binder,SPOT peptide array binding signal intensity
1,RSKRLFPVRPMATAH,≤ 0

# Target: CaHse1
# Test: as above
# Protocol: as §1
row,Binder,SPOT peptide array binding signal intensity
1,RSKRLFPVRPMATAH,14.2

# Target: CaLsb1
# Test: as above
# Protocol: as §1
row,Binder,SPOT peptide array binding signal intensity
1,RSKRLFPVRPMATAH,0.5

# Target: CaLsb4
# Test: as above
# Protocol: as §1
row,Binder,SPOT peptide array binding signal intensity
1,RSKRLFPVRPMATAH,502

# Target: CaMyo5
# Test: as above
# Protocol: as §1
row,Binder,SPOT peptide array binding signal intensity
1,RSKRLFPVRPMATAH,≤ 0

# Target: CaNbp2
# Test: as above
# Protocol: as §1
row,Binder,SPOT peptide array binding signal intensity
1,RSKRLFPVRPMATAH,366

# Target: CaRvs167
# Test: as above
# Protocol: as §1
row,Binder,SPOT peptide array binding signal intensity
1,RSKRLFPVRPMATAH,27.8

# Target: CaRvs167-3
# Test: as above
# Protocol: as §1
row,Binder,SPOT peptide array binding signal intensity
1,RSKRLFPVRPMATAH,93.5

# Target: CaSho1
# Test: as above
# Protocol: as §1
row,Binder,SPOT peptide array binding signal intensity
1,RSKRLFPVRPMATAH,544

# Target: CaSla1-D1-D2
# Test: as above
# Protocol: as §1
row,Binder,SPOT peptide array binding signal intensity
1,RSKRLFPVRPMATAH,95

# Target: CaSla1-D3
# Test: as above
# Protocol: as §1
row,Binder,SPOT peptide array binding signal intensity
1,RSKRLFPVRPMATAH,22

# Target: ScAbp1
# Test: as above
# Protocol: as §1
row,Binder,SPOT peptide array binding signal intensity
1,RSKRLFPVRPMATAH,4

# Target: ScBbc1
# Test: as above
# Protocol: as §1
row,Binder,SPOT peptide array binding signal intensity
1,RSKRLFPVRPMATAH,10

# Target: ScBem1-D1
# Test: as above
# Protocol: as §1
row,Binder,SPOT peptide array binding signal intensity
1,RSKRLFPVRPMATAH,5

# Target: ScBzz1-D1
# Test: as above
# Protocol: as §1
row,Binder,SPOT peptide array binding signal intensity
1,RSKRLFPVRPMATAH,1.5

# Target: ScBzz1-D2
# Test: as above
# Protocol: as §1
row,Binder,SPOT peptide array binding signal intensity
1,RSKRLFPVRPMATAH,2

# Target: ScCyk3
# Test: as above
# Protocol: as §1
row,Binder,SPOT peptide array binding signal intensity
1,RSKRLFPVRPMATAH,216

# Target: ScFus1
# Test: as above
# Protocol: as §1
row,Binder,SPOT peptide array binding signal intensity
1,RSKRLFPVRPMATAH,255

# Target: ScHof1
# Test: as above
# Protocol: as §1
row,Binder,SPOT peptide array binding signal intensity
1,RSKRLFPVRPMATAH,1

# Target: ScHse1
# Test: as above
# Protocol: as §1
row,Binder,SPOT peptide array binding signal intensity
1,RSKRLFPVRPMATAH,998

# Target: ScLsb1
# Test: as above
# Protocol: as §1
row,Binder,SPOT peptide array binding signal intensity
1,RSKRLFPVRPMATAH,14.5

# Target: ScLsb2
# Test: as above
# Protocol: as §1
row,Binder,SPOT peptide array binding signal intensity
1,RSKRLFPVRPMATAH,≤ 0

# Target: ScLsb3
# Test: as above
# Protocol: as §1
row,Binder,SPOT peptide array binding signal intensity
1,RSKRLFPVRPMATAH,1050

# Target: ScLsb4
# Test: as above
# Protocol: as §1
row,Binder,SPOT peptide array binding signal intensity
1,RSKRLFPVRPMATAH,32.5

# Target: ScMyo3
# Test: as above
# Protocol: as §1
row,Binder,SPOT peptide array binding signal intensity
1,RSKRLFPVRPMATAH,5.5

# Target: ScMyo5
# Test: as above
# Protocol: as §1
row,Binder,SPOT peptide array binding signal intensity
1,RSKRLFPVRPMATAH,3

# Target: ScNbp2
# Test: as above
# Protocol: as §1
row,Binder,SPOT peptide array binding signal intensity
1,RSKRLFPVRPMATAH,384

# Target: ScPex13
# Test: as above
# Protocol: as §1
row,Binder,SPOT peptide array binding signal intensity
1,RSKRLFPVRPMATAH,3.5

# Target: ScRvs167
# Test: as above
# Protocol: as §1
row,Binder,SPOT peptide array binding signal intensity
1,RSKRLFPVRPMATAH,256

# Target: ScSho1
# Test: as above
# Protocol: as §1
row,Binder,SPOT peptide array binding signal intensity
1,RSKRLFPVRPMATAH,661

# Target: ScSla1-D1-D2
# Test: as above
# Protocol: as §1
row,Binder,SPOT peptide array binding signal intensity
1,RSKRLFPVRPMATAH,212

# Target: ScSla1-D3
# Test: as above
# Protocol: as §1
row,Binder,SPOT peptide array binding signal intensity
1,RSKRLFPVRPMATAH,34

# Target: SpAbp1-D1
# Test: as above
# Protocol: as §1
row,Binder,SPOT peptide array binding signal intensity
1,RSKRLFPVRPMATAH,118

# Target: SpBbc1
# Test: as above
# Protocol: as §1
row,Binder,SPOT peptide array binding signal intensity
1,RSKRLFPVRPMATAH,≤ 0

# Target: SpBzz1-D1
# Test: as above
# Protocol: as §1
row,Binder,SPOT peptide array binding signal intensity
1,RSKRLFPVRPMATAH,142

# Target: SpBzz1-D2
# Test: as above
# Protocol: as §1
row,Binder,SPOT peptide array binding signal intensity
1,RSKRLFPVRPMATAH,0.5

# Target: SpCyk3
# Test: as above
# Protocol: as §1
row,Binder,SPOT peptide array binding signal intensity
1,RSKRLFPVRPMATAH,5.5

# Target: SpHof1
# Test: as above
# Protocol: as §1
row,Binder,SPOT peptide array binding signal intensity
1,RSKRLFPVRPMATAH,99.2

# Target: SpHof1-2
# Test: as above
# Protocol: as §1
row,Binder,SPOT peptide array binding signal intensity
1,RSKRLFPVRPMATAH,5.5

# Target: SpHof1-3
# Test: as above
# Protocol: as §1
row,Binder,SPOT peptide array binding signal intensity
1,RSKRLFPVRPMATAH,550

# Target: SpHse1
# Test: as above
# Protocol: as §1
row,Binder,SPOT peptide array binding signal intensity
1,RSKRLFPVRPMATAH,350

# Target: SpLsb1
# Test: as above
# Protocol: as §1
row,Binder,SPOT peptide array binding signal intensity
1,RSKRLFPVRPMATAH,3

# Target: SpLsb4
# Test: as above
# Protocol: as §1
row,Binder,SPOT peptide array binding signal intensity
1,RSKRLFPVRPMATAH,624

# Target: SpMyo1
# Test: as above
# Protocol: as §1
row,Binder,SPOT peptide array binding signal intensity
1,RSKRLFPVRPMATAH,1

# Target: SpNbp2
# Test: as above
# Protocol: as §1
row,Binder,SPOT peptide array binding signal intensity
1,RSKRLFPVRPMATAH,235

# Target: SpPex13
# Test: as above
# Protocol: as §1
row,Binder,SPOT peptide array binding signal intensity
1,RSKRLFPVRPMATAH,11

# Target: SpRvs167
# Test: as above
# Protocol: as §1
row,Binder,SPOT peptide array binding signal intensity
1,RSKRLFPVRPMATAH,52.2

# Target: SpSla1-D1-D2
# Test: as above
# Protocol: as §1
row,Binder,SPOT peptide array binding signal intensity
1,RSKRLFPVRPMATAH,1

# Target: SpSla1-D3
# Test: as above
# Protocol: as §1
row,Binder,SPOT peptide array binding signal intensity
1,RSKRLFPVRPMATAH,13
